# Measurements taken from paper PMC10668032, “Altered binding affinity of SIX1-Q177R correlates with enhanced WNT5A and WNT pathway effector expression in Wilms tumor”.
# Over roughly 33,000 sequences, “e-score” has its median near -0.05; the highest 2% begin near 0.38. The entries come from a sample that favours the highest values as a whole.
# Biological target: T1, SIX1-Q177R homeodomain (human, UniProt Q15475 108-198, Q177R)
# T1 sequence: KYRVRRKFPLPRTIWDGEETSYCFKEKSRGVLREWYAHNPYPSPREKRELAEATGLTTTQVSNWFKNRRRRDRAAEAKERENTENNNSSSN
# Assay: universal protein binding microarray; Universal all-10-mer PBM (8x60K, AMADID 030236), 300 nM GST-tagged protein, Alexa Fluor 488 anti-GST; buffer, salt, pH and temperature not stated (as in Berger); high values mean tight binding
# Conditions: protein: ivt; tags: N-terminal GST; dsDNA, one strand shown
# Outline: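 Homeodomains fused to GST were made by in vitro transcription/translation and measured by anti-GST western blot with a recombinant GST standard curve. At 300 nM final concentration, they were applied in duplicate to universal 'all 10-mer' protein binding microarrays (8×60K format).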
row,Sequence,binding signal [E-score]
1,ATACCTCC,0.231 ± 0.0309
2,ACCTCAAC,0.27 ± 0.0213
3,AGAGTAAC,0.163 ± 0.0176
4,GTAGACAC,0.409 ± 0.0281
5,ACGTACCC,0.202 ± 0.00673
6,ACTTACTC,0.179 ± 0.00345
7,GTGTGGGA,0.286 ± 0.0336
8,CGTGTGAG,0.276 ± 0.0289
9,AAGAGTGT,0.363 ± 0.0349
10,CTGTGTCA,0.256 ± 0.066
11,ACTCCCGC,0.253 ± 0.0194
12,CGTATACA,0.241 ± 0.0194
13,CTGAGCAC,0.254 ± 0.0174
14,GCACGACC,0.255 ± 0.00765
15,CGGGGTCA,0.269 ± 0.0255
16,ACCGAAGT,0.167 ± 0.0104
17,TAGCACCA,0.2242 ± 0.00214
18,CCCGGTCG,0.212 ± 0.00566
19,GGACACAA,0.18 ± 0.117
20,ACTCCGGG,0.2895 ± 0.00256
21,CACGCATC,0.168 ± 0.00731
22,CCCCCAAC,0.17 ± 0.0237
23,AGAGGTAT,0.221 ± 0.0344
24,AACCCGGA,0.201 ± 0.0406
25,ATAACACC,0.479 ± 0.0087

row,Sequence,binding signal [E-score]
1,CTGTGTAA,0.153 ± 0.011
2,GTGGACAC,0.419 ± 0.0259
3,AGGTGTTA,0.463 ± 0.00921
4,CACCTCCC,0.256 ± 0.00611
5,TACCCTGA,0.185 ± 0.0156
6,GTGCTCTA,0.221 ± 0.0342
7,CAAGCACC,0.176 ± 0.0183
8,ACAACACC,0.455 ± 0.00357
9,AAGGATCC,0.178 ± 0.0155
10,CGGGTGTA,0.47551 ± 0.00024
11,AACGGAGT,0.152 ± 0.031
12,ACACGCGT,0.402 ± 0.0109
13,GTGTATAA,0.376 ± 0.0114
14,ACACTTGC,0.363 ± 0.0273
15,GGAGTTAA,0.266 ± 0.0274
16,ACACCTGC,0.4582 ± 0.00372
17,CCCTGACG,0.152 ± 0.00643
18,AGCACCGG,0.206 ± 0.0351
19,AGTGTGAT,0.223 ± 0.0157
20,AAAACACG,0.321 ± 0.0302
21,CACCGCAA,0.284 ± 0.0454
22,GATAACAC,0.4333 ± 0.00385
23,CGACACAA,0.201 ± 0.104
24,TCAGAACA,0.228 ± 0.00667
25,ACCCAGGG,0.201 ± 0.0184

row,Sequence,binding signal [E-score]
1,ATGACCCG,0.2 ± 0.00637
2,CACGCTTC,0.24 ± 0.0251
3,CAGTACCG,0.185 ± 0.0235
4,GACCCCTC,0.26 ± 0.015
5,AACCCGTG,0.23 ± 0.00447
6,GCTGTACA,0.208 ± 0.0271
7,CACGAGGG,0.189 ± 0.00843
8,CATCACAC,0.317 ± 0.0183
9,GGATACAA,0.161 ± 0.00762
10,CGCGTGTC,0.414 ± 0.00637
11,ATACGCCA,0.151 ± 0.00585
12,ACCCACCC,0.276 ± 0.0223
13,GCGTGTCC,0.412 ± 0.0188
14,GGGTAATA,0.264 ± 0.00387
15,GACGCCAC,0.201 ± 0.00624
16,CGGTGACA,0.248 ± 0.0377
17,CACAACTG,0.1786 ± 0.00129
18,ACGCGAGT,0.162 ± 0.045
19,AAAGTGTT,0.285 ± 0.0563
20,CCGGTGTA,0.4859 ± 0.00134
21,CGCCGCCG,0.208 ± 0.031
22,AAAGACAC,0.425 ± 0.0124
23,ACCAGTAC,0.151 ± 0.0205
24,ATGGTGTG,0.405 ± 0.0177
25,AAGTGTTA,0.393 ± 0.0449

row,Sequence,binding signal [E-score]
1,ACACACGT,0.27 ± 0.0195
2,AAATACAC,0.403 ± 0.0413
3,AAACCCTA,0.157 ± 0.0426
4,CACCGAAC,0.335 ± 0.0128
5,ACACGGGT,0.4532 ± 0.00279
6,GGGTCCCA,0.1517 ± 0.0014
7,CCCCCCCG,0.218 ± 0.0264
8,ACCAACAC,0.41011 ± 0.000354
9,GATTACAC,0.451 ± 0.00984
10,CACACTGG,0.264 ± 0.0213
11,GTATGACA,0.257 ± 0.00319
12,GTTCAGAA,0.18 ± 0.0199
13,AACACCAG,0.4653 ± 0.00151
14,CGTTGGTA,0.151 ± 0.00584
15,CAACACTC,0.36 ± 0.00549
16,ACCCGACC,0.223 ± 0.0107
17,GACCACAC,0.269 ± 0.0108
18,CACTCGAG,0.172 ± 0.0369
19,ACACATAT,0.239 ± 0.0295
20,GTGCGCAC,0.175 ± 0.0735
21,GGGTATCA,0.3904 ± 0.00193
22,CGGTGCGA,0.155 ± 0.0742
23,CGGGTCAA,0.2 ± 0.04
24,ACCACTGG,0.153 ± 0.00392
25,CGAGTATC,0.158 ± 0.0391

row,Sequence,binding signal [E-score]
1,GATCCCAC,0.24 ± 0.0253
2,GGATCAGA,0.17 ± 0.0215
3,CTTCACAC,0.278 ± 0.0221
4,CACGCGGG,0.241 ± 0.00761
5,CTCGGGTC,0.155 ± 0.0227
6,GTGGAGTA,0.29 ± 0.0112
7,ACATGGTG,0.33 ± 0.0163
8,ATCGGTGC,0.204 ± 0.0156
9,CCCCACCG,0.228 ± 0.054
10,CCGTGTGC,0.215 ± 0.0507
11,ACGATGGG,0.151 ± 0.0168
12,ACCATCCA,0.215 ± 0.0116
13,ACACTCTG,0.404 ± 0.00495
14,GGTGTATA,0.458 ± 0.0157
15,AGGACACG,0.349 ± 0.0239
16,CGGCGTCA,0.219 ± 0.00435
17,GTGTCCAA,0.419 ± 0.0151
18,GCACCGGA,0.162 ± 0.0479
19,GAGGACAC,0.401 ± 0.00566
20,ACAGAGGT,0.156 ± 0.00829
21,ACATCGTG,0.151 ± 0.0256
22,TGTATACA,0.283 ± 0.0331
23,CACCACAC,0.426 ± 0.00815
24,GTGTCTAA,0.394 ± 0.0134
25,ACACTATA,0.322 ± 0.0287

row,Sequence,binding signal [E-score]
1,ACACCCCG,0.466 ± 0.00875
2,AGCGGGTG,0.333 ± 0.0119
3,GGGATGTA,0.159 ± 0.0364
4,ACGAGTTA,0.205 ± 0.00221
5,GCTGTGTA,0.223 ± 0.0192
6,CACCCCCA,0.368 ± 0.0341
7,AAGGGGTG,0.227 ± 0.00304
8,AGTGTCGG,0.4212 ± 0.00372
9,AGTAGGGG,0.196 ± 0.0406
10,ACACCTGA,0.4477 ± 0.00107
11,GGGGGATA,0.2 ± 0.0198
12,CAGGGTAC,0.162 ± 0.0178
13,GCACGGTA,0.165 ± 0.0341
14,GGCGACAC,0.44 ± 0.0183
15,GCCACACC,0.367 ± 0.0389
16,AACAAGTG,0.172 ± 0.00772
17,AGTGTCCA,0.348 ± 0.00804
18,ACACATGC,0.176 ± 0.0202
19,TAGAGTCA,0.196 ± 0.0118
20,ACACACAT,0.201 ± 0.0773
21,GTGCTCCA,0.183 ± 0.0244
22,CCCCCGGA,0.263 ± 0.00617
23,TGACACAA,0.298 ± 0.0424
24,ATCTGACA,0.275 ± 0.0351
25,CACTTATG,0.161 ± 0.0539

row,Sequence,binding signal [E-score]
1,CGGTATCC,0.325 ± 0.00938
2,ACACCGCA,0.4797 ± 0.00463
3,CTACTCCA,0.242 ± 0.00788
4,GATACCGC,0.293 ± 0.00845
5,AAGGACAC,0.40482 ± 0.000361
6,ATGGTATC,0.3344 ± 0.0022
7,AAACACTT,0.252 ± 0.0426
8,TACTCCCA,0.16 ± 0.038
9,GGGGTACC,0.247 ± 0.0225
10,CCAGTGTA,0.43 ± 0.0046
11,CTGTGCAC,0.216 ± 0.0216
12,AGGGGGTG,0.396 ± 0.00554
13,ACCCCGTG,0.356 ± 0.0239
14,CGGACGAC,0.152 ± 0.037
15,GGGATCCA,0.211 ± 0.0194
16,CGGGACAC,0.42 ± 0.00537
17,ATTACACA,0.291 ± 0.00197
18,AACGGACA,0.278 ± 0.00733
19,ACACAGAT,0.167 ± 0.0587
20,ATCAGACA,0.204 ± 0.00355
21,AATTACAC,0.433 ± 0.0394
22,GGCGATAC,0.174 ± 0.0165
